High-throughput results (PubChem BioAssay)
CRFBP-R2 agonist – agonists of CRF-BP/CRF-R2 complex, primary screen, cell-based, HEK293, calcium dye fluorescence, uHTS. calcium dye fluorescence (FLIPR); percent of saturating CRF peptide response. activation, % at 13.2 µM. 350,000 tested, 0.46% active. AID 588473, 2011;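 active = activation of at least 50%, plus an integration ratio under a set limit after plate pattern correction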;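 note: plate controls were neutral control wells without compound for no effect and CRF at EC100 for full effect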
IDE cell activ – human IDE activators in live cells, primary screen, fluorescence polarization, HEK cells, FAbeta-B substrate. AID 493087, 2011. FAbeta-B cleavage; 0% vehicle, 100% cell-free pure enzyme wells. activation, % at 5.96 µM. 340,000 tested, 0.073% active;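 active = activation above the mean of all tested compounds plus 3 SD, set per screening campaign, cut at about 17% in these data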
TPT1 inh – Candida albicans TPT1 enzyme inhibitors, primary screen, biochemical, fluorescence polarization. tRNA 2'-phosphotransferase TPT1 (Candida albicans SC5314). recombinant caTPT1, FP RNA substrate dephosphorylation. inhibition, % at 5 µM. 300,000 tested, 0.81% active. AID 1962, 2009;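 active = inhibition above the mean of all tested compounds plus 3 SD, set per screening campaign, cut at about 24% in these data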;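 note: plate controls were DMSO alone for no effect and ferristatin control at 100 nM for full effect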
HNF4A DNA FP – change in binding of human HNF4A to DNA, primary screen, biochemical, fluorescence polarization, FITC-DNA; 1 h; activity change, % at 10 µM; 360,000 tested, 0.3% active; AID 1224865, 2016; in the data active = activity change above about 30%, passing the limit was not always enough
Target sequence (P41235 whole entry, looked up): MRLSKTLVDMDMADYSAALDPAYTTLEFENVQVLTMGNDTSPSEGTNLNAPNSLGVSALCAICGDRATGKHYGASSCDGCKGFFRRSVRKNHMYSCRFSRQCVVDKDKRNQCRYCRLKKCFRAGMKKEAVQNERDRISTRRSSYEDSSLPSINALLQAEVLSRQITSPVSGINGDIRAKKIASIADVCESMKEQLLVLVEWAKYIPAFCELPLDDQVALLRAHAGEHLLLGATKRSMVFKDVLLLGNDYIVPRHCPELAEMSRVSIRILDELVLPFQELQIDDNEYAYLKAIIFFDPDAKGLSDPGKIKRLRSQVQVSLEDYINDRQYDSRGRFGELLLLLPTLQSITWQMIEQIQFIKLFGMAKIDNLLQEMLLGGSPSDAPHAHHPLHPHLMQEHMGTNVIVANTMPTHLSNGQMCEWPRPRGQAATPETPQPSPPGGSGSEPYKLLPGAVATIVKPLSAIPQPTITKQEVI
IDE cell inh – human IDE inhibitors in live cells, primary screen, fluorescence polarization, HEK cells, FAbetaB substrate; FAbetaB cleavage; inhibition, % at 5.59 µM; 320,000 tested, 0.41% active; AID 434962, 2010;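 active = percent inhibition above the average of all tested compounds plus 3 SD, set per screening campaign, cut at about 16% in these data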;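 note: IDE supplied by intact live HEK cells; FP after avidin binding of uncleaved biotin substrate so inhibition keeps polarization high; 0% = DMSO wells and 100% = 60 µM reference IDE inhibitor Ii1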
IDE inh confirm – human IDE inhibitors in live cells, confirmation, fluorescence polarization, HEK cells, FAbetaB substrate; 1,200 tested, 51% active; FAbetaB cleavage; AID 435028, 2010; shares compounds with IDE cell inh; inhibition, % at 5.59 µM;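 active = mean inhibition across triplicate wells above the cutoff set by the earlier primary insulin-degrading enzyme screen, cut at about 16% in these data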;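 note: 0% = DMSO wells and 100% = 60 µM reference IDE inhibitor Ii1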
HEK cytotox – cytotoxicity in HEK cells, cytotoxicity control for IDE inhibitor project, cell-based, luminescence; shares compounds with IDE cell inh; HEK293 cytotoxicity, ATP luminescence; inhibition, % at 5.59 µM; 1,200 tested, 28% active; in the data active = inhibition above about 22%;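 note: 0% = vehicle wells and 100% = reference cytotoxic drug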
IDE FP artifact – fluorescent or optically active artefacts, dose response, artefact control for IDE inhibitor project, biochemical, fluorescence polarization; shares compounds with IDE cell inh; FP counterscreen for fluorescent artifacts, IDE probe project; IC50, µM; 30 tested, under 10 active; AID 588718, 2011; call rule not given here
Starred values were filed as active, the others as inactive; . = not tested or not shown. An excerpt weighted towards active compounds, which were near 1.4% of everything screened.

SMILES	CRFBP-R2 agonist	IDE cell activ	TPT1 inh	HNF4A DNA FP	IDE cell inh	IDE inh confirm	HEK cytotox	others
O=C(CSc1nnc(-c2cccc(Cl)c2)n1Cc1ccco1)c1ccc2ccccc2c1	.	.	.	.	.	.	.	IDE FP artifact=>55
Cc1ccc(C(C(=O)NCC2CCCO2)N(Cc2ccccc2)C(=O)c2ccc(-c3ccccc3)[nH]2)o1 (configuration not stated)	-1	-13	-3	2	21*	7	13
N#C/C(=C\c1ccccn1)c1nc2ccccc2s1	82*	-60	23	-37	28*	46*	17
O=C(Nc1cc(C(F)(F)F)cc(C(F)(F)F)c1)c1csc(-c2ccncc2)n1	.	.	.	.	.	.	.	IDE FP artifact=>55
COc1ccc(COC(=O)N/C=C/c2ccco2)cc1	1	-9	21	15	-1	.	.
CCOc1ccc2[nH]c3c(N4CCN(C(=O)c5ccco5)CC4)ncnc3c2c1	-6	.	-2	0	40*	16*	13	IDE FP artifact=>55
Cc1ccc(S(=O)(=O)Nc2ccc3oc(=O)sc3c2)c(C)c1	2	-3	-4	0	18*	7	4
COc1cc(C(=O)OCC(=O)Nc2ccc3c(c2)OC(F)(F)O3)ccc1OCc1c(C)noc1C	4	1	0	0	17*	3	7
Cc1nn(C)c(Sc2ccccc2N)c1[N+](=O)[O-]	0	-5	1	6	28*	4	5
CC(Oc1cccc2ccccc12)C(=O)N/N=C/c1cccnc1 (configuration not stated)	-1	0	0	3	1	.	.
CC1CCCN(c2ccc([N+](=O)[O-])s2)C1 (configuration not stated)	-1	-4	.	26	.	.	.
Cc1cccc(C(=O)NC2CCN(C(=S)NCc3ccco3)CC2)c1	-1	4	-1	2	0	.	.
Cc1c(NC(=O)c2cc3c(s2)-c2ccccc2OC3)cccc1[N+](=O)[O-]	-2	-9	-2	-2	27*	2	39*
Cc1cc(=O)n2nc(N3CCC(C(=O)Nc4cccc(Cl)c4C)CC3)sc2n1	-3	2	0	-6	-4	.	.
NNC(=O)c1csc(-c2cccc(C(F)(F)F)c2)n1	-2	5	1	3	-3	.	.
Cc1nn(CCOc2cccc(Cl)c2)c(C)c1[N+](=O)[O-]	0	8	-3	-1	3	.	.
CCCCCN(C(=O)CCC(=O)OCC(=O)c1ccc(CCC)cc1)c1c(N)n(CCCC)c(=O)[nH]c1=O	1	-19	-6	0	24*	21*	8
CC(Oc1ccc2c3c(c(=O)oc2c1)CCCC3)C(=O)NCc1ccncc1 (configuration not stated)	-1	-34	0	-1	24*	17*	16
Cc1cccc(-c2nnc(SCc3nc4ccccc4[nH]3)n2Cc2ccco2)c1	-2	-20	3	-1	37*	31*	21	IDE FP artifact=>55
CSCCC(c1nc2ccccc2[nH]1)n1c(-c2cc(C(F)(F)F)cc(C(F)(F)F)c2)nc2ccccc21 (configuration not stated)	.	.	.	1	.	.	.
CC1=CC(C)(C)Nc2ccc(OC(=O)C(C)N3C(=O)c4ccccc4C3=O)cc21 (configuration not stated)	-1	-9	-4	0	26*	24*	76*
NS(=O)(=O)c1ccc(NC(=O)c2ccc(-c3ccccc3)cc2)cc1	2	.	.	-32	.	.	.
Cc1ccc(/C=C2\SC(=S)N(CCCC(=O)Nc3ccccc3C(=O)O)C2=O)cc1	0	17	-3	2	-9	.	.
Cc1ccc(NC(=O)c2sc3nc(C)cc(C)c3c2N)cc1	-1	-13	0	-3	21*	8	13
CC(=O)Oc1ccc(/C=C2/SC(=S)N(Cc3ccccc3)C2=O)cc1	1	-29	10	50*	16*	78*	12
SMILES	CRFBP-R2 agonist	IDE cell activ	TPT1 inh	HNF4A DNA FP	IDE cell inh	IDE inh confirm	HEK cytotox	others
CCS(=O)(=O)Nc1cccc(-c2cn3c(n2)SCC3)c1	-2	4	0	-4	7	.	.
O=C(Nc1cccc(C(F)(F)F)c1)c1csc(-c2cccc(C(F)(F)F)c2)n1	.	.	.	.	.	.	.	IDE FP artifact=>55
Cc1ccc(-c2n[nH]c(=O)c3ccccc23)cc1S(=O)(=O)NCC1CCCO1 (configuration not stated)	0	-6	-1	2	4	.	.
CC1(C(=O)NCc2ccccc2Br)CCN1Cc1ccc(-c2ccccc2)o1 (configuration not stated)	.	.	.	3	.	.	.
O=C(Nc1ccc(Br)cc1)C1OCCc2ccccc21 (configuration not stated)	-1	1	-2	1	5	.	.
CCn1cc(CNC(=O)/C=C/c2ccc([N+](=O)[O-])cc2)c(C)n1	-2	10	-1	0	-7	.	.
COc1ccc(Cl)cc1N/C(N)=N/c1nc(C)cc(=O)[nH]1	1	-1	-3	0	6	.	.
O=C(NCc1cccc(C(F)(F)F)c1)c1ccc2sc([C@H]3C[C@H](O)[C@@H](CO)O3)nc2c1	.	.	.	0	.	.	.
COc1ccccc1C(O)(c1ccccc1)c1ccccc1OC	-2	5	.	1	.	.	.
O=S(=O)(c1cccs1)N1CCC(CO)(Cc2ccc(Cl)cc2)CC1	-1	2	1	-3	2	.	.
CCN1/C(=C2/OC(=S)N(C)C2=O)Sc2ccccc21	3	-3	.	2	.	.	.
CCCNC(=O)Cn1sc2nc(C)cc(C)c2c1=O	3	-48	5	6	40*	14	42*
Cc1ccccc1NC(=O)Cn1c(CCC(=O)O)ccc1-c1cccs1	-2	4	3	-1	8	.	.
CCN(CC)CCn1c2c(c(SCC(=O)Nc3cc(OC)cc(OC)c3)nc1=O)CCC2	-2	8	0	-4	0	.	.
S=c1nccc(-c2ccc3c(c2)CCO3)[nH]1	-1	-23	-1	-2	30*	6	14
CCn1c(-c2ccc(-c3ccccc3)cc2)c[nH]c1=S	1	-7	6	3	16*	-3	18
O=C(O)CSc1nc(-c2ccccc2)nc2c1CCCC2	1	7	1	2	4	.	.
Cc1cc(C)cc(-c2nnc(SCC(=O)c3c(N)n(C4CC4)c(=O)[nH]c3=O)o2)c1	-1	-3	.	2	.	.	.
CCCC#Cc1ccc2c(c1)O[C@@H](CN(C)Cc1ccc3c(c1)OCO3)[C@H](C)CN([C@@H](C)CO)S2(=O)=O	12	.	.	2	.	.	.
